Over roughly 25,000 sequences, “ln(normalized median fluorescence intensity)” has its median near 9.7; the highest 2% begin near 11. Shown is part of a subset that was picked to be rich in the highest values.
Tested on: PfAP2-HC AP2 domain (GST-tagged)
Assay: gcPBM binding intensity (ln(normalized median fluorescence intensity)); higher = stronger DNA binding
In short: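 Binding intensity values are the highest Masliner-normalised natural-log median intensity among replicate spots of either probe orientation. The binding step lasted 1 h in 1× PBS with 1% milk, 0.2 mg/ml BSA, 0.5% salmon testes DNA and 0.03% Triton X-100, using GST-tagged P. falciparum DNA-binding domains expressed in E. coli on an Agilent 4 × 180k array of primer-extended double-stranded 36-bp intergenic genomic probes plus negative controls. Alexa488 anti-GST antibody and a 488 nm scan detected bound protein.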

Sequence	gcPBM binding intensity (ln)
GTTAATTGAAGATTCACACATAAATATATATATAAT [CACACA_site5482]	9.61
AAAAAAAAAAAACACACACACATAGACCTCCAATAG [CACACA_site3562]	10.3
TTATCACATTATTGCACACACATAAAGAAAAAAATA [CACACA_site2841]	9.94
AAGGAATAATATAAAACACACACATAAATATAAATA [CACACA_site9115]	11.4
GTTACACCAACAAACACACACACACCGACACCCAAA [CACACA_site5361]	10.6
ATTGTCAAAACACGCACACACATATACATAATAACA [CACACA_site1742]	11.1
GTGTACAAAATATGGTAATAAAGTAGTTACATGAAT [CACACA_negctrl_site1775]	9.86
ATGATTATACAAAATATACACACGTGGACACAAATA [CACACA_site8304]	10.3
AATAGTCGGGTGCATACACACCTTAAATATAATATA [CACACA_site8271]	9.57
AAAAATCAATTAGAAGAACACACGTAAATTTTTTTT [CACACA_site2396]	9.76
ATAGTATACAGACACACACACACACCGATATATATA [CACACA_site8511]	10.7
CATACATATAAACACACACACACACCCACCCACAAA [CACACA_site8059]	10.6
CTATATGTTAAATTCTCACACATTATTACAATTTAA [CACACA_site5979]	9.67
ATAAAAAAAGGACACACACACATATATTTATTTATA [CACACA_site7438]	10.5
AAAAATTTCATATTCACACACAAAAAAAAAAAATAT [CACACA_site1592]	9.96
TTTAAATACAGACATACACACATACACCCACATATA [CACACA_site8078]	10.2
CTAAAATACGGACACACACACACATATATATATATA [CACACA_site6138]	11.4
TATATATATATATATATATATATTAATATATATTAC [XGTACX_negctrl_site103]	9.62
AATATTGTATATAATAAACACACAATATTAAAAATA [CACACA_site8262]	10.1
GCTTTTGTCATGTGCACACACGTATATATTATATAT [CACACA_site6146]	10.9
AATGGAAAAATAGGCACACACACATAAATACAGATA [CACACA_site4844]	11.2
TATAGATGTATGTACATACACACATATATAAATAAA [CACACA_site1789]	10
TATTAATACAGACACACACACACACCCAATAAAATA [CACACA_site243]	10.8

Sequence	gcPBM binding intensity (ln)
GATATATATTAATATACACACACACCGATATATATA [CACACA_site8462]	10.2
TATATGCTATAATATACACACATACCTATATTTATA [CACACA_site6383]	9.94
AATCACAACAGACACACACACAAAAAAAAAAAAAAA [CACACA_site1442]	10.1
AAAAAAAAAAAAAACACACACACAAATACAAATACA [CACACA_site414]	11.5
TATATAATATATATGACACACATATTTATATAAATA [CACACA_site4054]	9.57
TATAATATTATACATAGTACACATCACACATCGCAA [XGTACX_site4650]	9.99
TTCATTTTCATATATTGTACAAAATTTTATAAGGTT [XGTACX_site4522]	9.58
AAAAAAAAAAAAAAAAGTACAAATTTAAAAATGTGT [XGTACX_site112]	9.44
ATATATATTTATATATGTACATATTTTTGTGTATTT [XGTACX_site1183]	9.93
AAAAAATACAAACACACACACACACCCATATATATA [CACACA_site3560]	11
AATTAAACTCACACCACACACAAAAAAAAAAAAAAA [CACACA_site693]	10.3
TAAACAGACATATAAACACACATATAAACCGACATA [CACACA_site2478]	10.3
GGCATACACGGACACACACACACACCGACATATATA [CACACA_site4493]	11.5
AAGATAACAAGTAATCAATCTAATTATTAATTATAT [CACACA_negctrl_site1713]	9.52
AATTTTTTTTTTTTTTTTTTTTATATATGTGTGTGT [XGTACX_negctrl_site129]	11
AGAAAAGAAATTAGTTGTACTCTGATGAATTATCCT [XGTACX_site6284]	9.5
GATAATTACGGACACACACACACACGCACAACTAAA [CACACA_site7254]	10.7
CACTAAAAGAAACACACACACACACCCATATATATA [CACACA_site4151]	11
GTTGTTATATAAAATTGTACATAAAAAACAAAATAT [XGTACX_site5313]	9.66
TTTTATAAAAACAAAAACAAAGGCACTTTCTAAAGA [XGTACX_negctrl_site130]	9.58
TATATATATATATATACACACACACCCACCAAAGCG [CACACA_site7904]	10.1
AAATAAAAAGGGTGCACACAAAAATATATATATATA [CACACA_site1728]	9.94
AGAGCATAATAAAACACACACATACATACCTATATA [CACACA_site6566]	10.9

Sequence	gcPBM binding intensity (ln)
AAATTTGGCAAACACACACACACACCCACAGAGACA [CACACA_site4490]	11.3
ATCAAAAGAAAACACACACACATACATATATATATA [CACACA_site3795]	11.1
CATACATACAAACACACACACATATATATACATACA [CACACA_site852]	11.4
GTAAAAAAATAGCACACACACAAAAACACGCACAAA [CACACA_site6723]	11.4
TTTATTTATTAATACACACACACACGCCCACAAAAT [CACACA_site6253]	10.5
TCCAAATGTTTGCGTTGTACTCTTTTTTTAAAACTA [XGTACX_site5148]	9.73
AAATATGTCAAATATACACACATAATAAATATAATA [CACACA_site2310]	9.99
TATAAACACCCATATAAACACACATATAAACCAACA [CACACA_site8790]	10
GCACTAAAAAAATAAACACACAGATTTATATAATAT [CACACA_site1381]	9.79
AATATTTAATTCAACACACATACATATTTATTAAAA [CACACA_site2342]	9.99
TAAAACAAAATAACATGTACAAAAAAAAAAAAAAAA [XGTACX_site2915]	9.24
TATATACTCAAACACACACACACATACACAGACATA [CACACA_site5025]	10.7
CATACATACAGACACACACACATATATATATATATA [CACACA_site2920]	10.7
GATGTTGCAAAATTCTGTACATATAAATGTATACAT [XGTACX_site5009]	9.64
CAAAAAAACAAACACACACACACACCGATATATATA [CACACA_site9218]	10.5
TAATTTTTTAGACACACACACATATAAATATAAATA [CACACA_site6195]	10.8
ATAAAATACATATAAACACACATATAAACCGACATA [CACACA_site2477]	10.1
AAGAATTATAGAAACACACATACATACAGACATACA [CACACA_site1943]	10.1
TATCATGGGTGTATTTCACACACGGATAATCATTTA [CACACA_site8211]	9.83
TATTATTTATATGATACACACGTACATATACACATA [CACACA_site9275]	9.86
AAAAAAAAAAAAAAAACACACATATATATATATATA [CACACA_site2436]	10.4
CTAGCAAATACATACACACACACACCGATACATATA [CACACA_site9164]	10.7
TTTTTTATTATTATGTGTACGAATATGTGCATATAA [XGTACX_site1364]	9.65

Sequence	gcPBM binding intensity (ln)
TAAAAAATATAAACTGCACACACACTAATAAAGAAA [CACACA_site8119]	11.1
TATTATTATTTTATGGTGCAAAAAAAAAAAAAAAAA	8.83
AAAAAAAAAAAAAACACACATACACGCCCACCCATA [CACACA_site3391]	10.4
TACATGAATATATAAAGAAAAAAAAAAAAACACACA [XGTACX_negctrl_site350]	9.79
TTTTTTTAAAGAATTATCATAAAATGATTGCATCAT [XGTACX_negctrl_site141]	9.34
ATATACTATTAACCACATATGTGTGTTAATTTATAT [GTGCAC_negctrl_site315]	9.79
AACACGCGCAGACACACACACACACGCACATATATA [CACACA_site7104]	10.9
AAAAAAAACAGACACACACACAAATATATAAAAATA [CACACA_site1172]	10.6
CTAAAATACGAACACACACACACATATAAATAAATA [CACACA_site7872]	11.2
TTGAGAAAAATTAATGGTACACATATTATAAGTATA [XGTACX_site6539]	9.7
TTATTTATTTATTATAGTTCACTTGAAAATACAAGA [CACACA_negctrl_site1480]	9.38
AAAAAAAAAAAATTCACACACATATAAAAAATTAAG [CACACA_site728]	10
ATTATATATGTATGGTGTACTAAGAATATTTTTTTA [XGTACX_site1950]	9.55
TTTTTGTAATGACACACACACAAACAGAAAAAATAA [CACACA_site7062]	10.2
AACAAATACGGACACACACACACACTAGAAAAAAAA [CACACA_site4442]	11
ATTTTTTCTTTTTTTTTTCCGTTTTTTTGGACATTT [CACACA_negctrl_site1174]	9.75
GTTATATAAACATATGCATGTGAAGTGTTTATTAAT [TGCATGCA_site183]	9.8
TATATACACAAACACACACACACATACACCCACATA [CACACA_site8504]	10.8
ACCATCCTTAATACTTATTTTTTCACAATTAAGTAA [GTGCAC_negctrl_site269]	9.59
ATGTTATAATTTAGTGTGCACATATTAAGAGGAACA	10.1
TGTACAAATATGTACACACACACATATATATATATA [CACACA_site584]	10.3
TATATAAATAAACACACACACACCTTATAATTATTA [CACACA_site9345]	10.5
TATATACACGCACATACACACAAATAAAAAAACACC [CACACA_site7578]	10.2
